# Only some compounds are listed: those with a hit (about 3.4% of all), similar ones and a draw of the others.
# GLS inhibitor: inhibitors of human glutaminase (GLS). O94925. GLS enzymatic activity, qHTS titration. Potency, µM (top dose mostly 45.5 µM), for the others: at the highest dose activity change, negative = inhibition, hits mostly inhibitors. 0.21% of 410,000 active. AID 624170; also: % is scaled to controls: 0 for no effect and ±100 for the full control effect
# Target sequence (O94925 whole entry, looked up): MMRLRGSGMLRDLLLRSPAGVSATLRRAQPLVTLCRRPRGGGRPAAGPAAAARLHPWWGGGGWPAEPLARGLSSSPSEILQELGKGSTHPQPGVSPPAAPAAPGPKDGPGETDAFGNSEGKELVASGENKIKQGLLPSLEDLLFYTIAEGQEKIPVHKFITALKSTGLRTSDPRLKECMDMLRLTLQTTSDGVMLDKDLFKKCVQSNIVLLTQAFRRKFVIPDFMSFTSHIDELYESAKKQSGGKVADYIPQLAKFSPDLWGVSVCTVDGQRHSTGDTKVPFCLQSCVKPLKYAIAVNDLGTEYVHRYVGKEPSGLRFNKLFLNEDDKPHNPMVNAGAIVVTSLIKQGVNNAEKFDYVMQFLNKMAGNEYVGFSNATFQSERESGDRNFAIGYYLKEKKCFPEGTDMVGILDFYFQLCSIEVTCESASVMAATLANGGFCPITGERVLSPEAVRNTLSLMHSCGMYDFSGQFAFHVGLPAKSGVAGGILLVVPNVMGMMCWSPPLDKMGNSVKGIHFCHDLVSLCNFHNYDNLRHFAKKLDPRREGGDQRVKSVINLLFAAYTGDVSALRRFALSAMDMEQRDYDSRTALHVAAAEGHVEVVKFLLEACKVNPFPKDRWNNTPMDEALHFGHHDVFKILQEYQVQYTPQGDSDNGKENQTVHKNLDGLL
#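 Enzyme dispensed in phosphate buffer (45 mM, pH 8.2, 0.02% Tween-20), compounds pinned in, then 1 mM L-glutamine solution and the glutamate oxidase–HRP–Amplex Red mix added; fluorescence read immediately and again after 30 min at room temperature.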
# Mito fusion yeast: inhibitors of mitochondrial division or activators of mitochondrial fusion; S. cerevisiae fusion-defective mutant growth rescue, CellTiterGlo 48 h; Potency, µM (doses to about 46.1 µM), for inactives: top-dose growth rescue (activation), usual class: activators; 0.23% of 320,000 active; also: % of control where 0% means no effect; nearly all actives have a fitted effect of over 45% in size
#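 Compounds are tested for their ability to restore growth of mitochondrial fusion-defective yeast strains at non-permissive 37C in YPEG medium over 48 hours. Viability is quantified by luciferase luminescence.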
# VDR inh: vitamin D3 receptor (human) inhibition; P11473; VDR-SRC2-3 peptide fluorescence polarization, 2 h; Potency, µM, without a hit: max response, negative = inhibition, most hits filed as inhibitors; 0.93% of 400,000 active; also: % is scaled to controls: 0 for no effect and ±100 for the full control effect
#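 VDR–SRC2-3 interaction, FP format. Cmpds 23 nl via pintool, brief spin, 2 h ambient incubation.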
# PKM2 act: activators of human pyruvate kinase M2. 0.34% of 260,000 active. P14618. Potency, µM (doses to about 57.5 µM), for inactives: top-dose activation, hits mostly activators. purified PKM2, Kinase-Glo ATP luminescence, activation; response scale: 0% is enzyme alone, no compound; also: % is scaled to controls: 0 for no effect and ±100 for the full control effect; nearly all actives have a fitted effect of over 55% in size
#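 Kinase-Glo luminescence reports ATP generated from ADP (0.1 mM) and PEP (0.5 mM) by purified hPK-M2 after 1 h at room temperature, pH 7.2 imidazole buffer; intermediate enzyme activity allows detecting inhibitors and activators.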
# GCN5L2 inh: GCN5L2 (KAT2A) acetyltransferase inhibition | 0.21% of 390,000 active | GCN5L2 HAT assay, ThioGlo1 CoA-SH fluorescence | Potency, µM (highest dose often 58.9 µM), for the others: top-dose activity change, negative = inhibition, most hits filed as inhibitors | Q92830; also: % is scaled to controls: 0 for no effect and ±100 for the full control effect
#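 Titration-based screen in which CoA formation is detected via maleimide probe ThioGlo1 (50uM) turning fluorescent on thiol reaction; substrates H3(1-25) 75uM and acetyl-CoA 70uM, GCN5L2 20nM, 20 min incubation at room temperature.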
# PLK1 PBD block: inhibitors of human PLK1 polo-box domain binding. P53350. Plk1 PBD binding of FITC phosphopeptide, fluorescence polarization. Potency, µM, for the others: max response, negative = inhibition, actives largely listed as inhibitors. 2.8% of 360,000 active; also: series mostly up to about 57 µM; % is scaled to controls: 0 for no effect and ±100 for the full control effect; nearly all actives have a fitted effect of over 65% in size
# * marks the source's active call; other numbers are inactive results; ? = inconclusive; / = no result given; ! = not confirmed by another sample; [ ] = remark or other dose. Calls follow the shape of the dose curve; as a rule, active = well fitted curve in the direction sought with a large enough effect; inconclusive = small, poorly fitted or top-dose-only effect, or another doubt; inactive = no such curve, though single readings can be large; an effect the other way counts as inactive or inconclusive. Potency is read from the fitted curve at half-maximal effect.
SMILES,GLS inhibitor,Mito fusion yeast,VDR inh,PKM2 act,GCN5L2 inh,PLK1 PBD block
CCOC(=O)C1=C(O)C(=O)NC(c2ccccc2)=C(OCC)C1,-3%,/,-6%,-10%,3%,1%
CCNC(=O)NCCCOc1cccc(CN2CCCCC2)c1,2%,/,/,/,/,/
COc1ncc2nc(-c3cn(C)c4ccccc34)c(=O)n(-c3ccccc3)c2n1,/,/,-8%,/,-12%,/
COc1ccc(N2C(=O)C(Cl)=C(Nc3ccccc3O)C2=O)cc1,-11%,4%,-28%,20%,-2%,12µM*
CN(C)CCNC(=O)C(c1ccccc1)c1ccccc1,9%,-1%,-19%,-6%,-3%,5%
Cc1sc(NC(=O)c2cccs2)c(C(N)=O)c1C,0%,3%,-20%,-8%,-3%,21µM*
CC1(c2ccc3c(c2)OCO3)NC(=O)N(CC(=O)Nc2ccccc2[N+](=O)[O-])C1=O (stereo unspecified),6%,5%,-8%,/,-2%,-1%
c1ccc(Cc2nnc3sc(-c4cccs4)nn23)cc1,?,11%,?,-23%,-10%,15µM*
Cc1ccccc1OCc1nnc2c3cnn(C)c3ncn12,1%,-1%,-14%,28µM*,-3%,-8%
O=[N+]([O-])c1cc(S(=O)(=O)Nc2ccccc2)ccc1N1CCN(c2ccccc2)CC1,2%,20µM*,0%,-7%,-9%,-8%
C=C[C@H]1CCC=C2C(=O)CCC[C@@H]21,/,/,-3%,/,/,/
CCc1ccc(Nc2nc3ccccc3nc2NS(=O)(=O)c2ccccc2)cc1,-9%,/,-9%,/,-6%,/
NC(=O)c1ccsc1NC(=O)c1cccs1,-3%,/,13%,/,/,2%
Cc1nc2scc(C)n2c(=O)c1S(=O)(=O)NC(C)c1ccccc1 (stereo unspecified),-25%,1%,?,/,-13%,19µM*
COc1cc(CN2CCNC(=O)C2CC(=O)N(C)CCC2CCOCC2)cc(OC)c1 (stereo unspecified),40%,5%,?,/,3%,27µM*
Cc1cc(NC(=O)COc2coc(CN3CCN(c4ccc(F)cc4)CC3)cc2=O)no1,1%,2%,-19%,/,-1%,-6%
COc1cc(C2Nc3cc(Cl)c(S(N)(=O)=O)cc3S(=O)(=O)N2)ccc1OCc1ccccc1 (stereo unspecified),41%,5%,-20%,-10%,-8%,24µM*
Oc1c(I)cc(I)c2cccnc12,6%,26%,35µM*!,-3%,-1%,?
Cc1nn(-c2ccccc2)c2nc(-c3ccco3)cc(C(=O)O)c12,7.1µM*,4%,1%,2%,-20%,?
COCC(=O)Nc1ccc(OC)c(Cl)c1,16%,-2%,-10%,0%,-4%,-8%
CCOC(=O)/C=C/[C@H]1CCc2cccc(Cl)c2O1,6%,0%,-25%,/,-7%,21µM*
COc1cc2[nH]c(=S)nc(Nc3ccc(NC(C)=O)cc3)c2cc1OC,6%,-1%,?,7%,-14%,30µM*
Cc1ccc(/C(=N\S(=O)(=O)c2ccc(Br)cc2)Nc2ccccc2C)cc1,10%,-5%,-16%,10%,-7%,-9%
O=C(Nc1ccccc1F)Nc1cc(S(=O)(=O)N2CCOCC2)ccc1N1CCCC1,-1%,3%,-12%,-1%,-6%,-3%
CC[C@@H]([C@H](C)O)n1ncn(-c2ccc(N3CCN(c4ccc(OCC5CO[C@@](Cn6cncn6)(c6ccc(F)cc6F)C5)cc4)CC3)cc2)c1=O (stereo partly specified),3%,/,/,/,/,/
SMILES,GLS inhibitor,Mito fusion yeast,VDR inh,PKM2 act,GCN5L2 inh,PLK1 PBD block
Cn1cnc2c1c(=O)n(Cc1ccc(F)cc1Cl)c(=O)n2C,8.9µM*,4%,0%,-6%,-4%,2%
N#CCCN(C(=S)NC(=O)c1cccs1)c1ccccc1F,3%,6%,?,/,-12%,19µM*
O=S(=O)(N/N=C1/CC(c2ccccc2)Oc2ccccc21)c1ccc(Br)cc1 (stereo unspecified),6%,0%,-3%,-10%,-12%,-19%
O=C(CSc1nc2c(c(=O)[nH]1)CN(Cc1ccc(F)cc1)CC2)Nc1ccc(F)cc1,6%,1%,-25%,16µM*,1%,0%
Cc1ccc(-n2c(=O)[nH]c3c(C(N)=O)nc(-c4ccc(C)o4)nc32)cc1,-1%,-2%,8%,14µM*,-2%,-13%
N#CC1C(=O)NC(c2ccccc2)=CC1c1ccccc1 (stereo unspecified),4%,/,-11%,/,/,3%
CC1C(=O)NN=C1C(=O)N/N=C\C(Br)=C\c1ccccc1 (stereo unspecified),6%,3%,-7%,-17%,-9%,-5%
Cc1ccc(S(=O)(=O)N2CCC[C@H]2C(=O)OCC(=O)c2ccc3c(c2)NC(=O)CO3)cc1,2%,2%,?,-2%,-17%,27µM*
CC1(C)CC(=O)c2cnc(NC(=O)Cc3ccc(Cl)cc3)nc2C1,62%,3%,-17%,-6%,-20%,19µM*
Nc1ccc(N2CCOCC2)c(S(=O)(=O)Nc2ccccc2Cl)c1,31%,/,21%,/,-6%,-4%
CCOc1ccc(/C=C2\SC(=S)N(CCC(=O)O)C2=O)cc1,17%,0%,8%,-1%,-6%,-11%
COc1ccc(/C=C/C(=O)Nc2ccccc2)cc1S(=O)(=O)N1CCOCC1,-1%,2%,3%,-2%,2%,-4%
Cc1cccc(Cn2cc(/C=C/[N+](=O)[O-])c3ccccc32)c1,-8%,-12%,?,3%,-13%,-26%
CCCn1c(=S)[nH]c2cc(C(=O)N3CCN(c4ccccc4)CC3)ccc2c1=O,2%,/,/,/,/,1%
O=C(O)c1c2c(nc3ccccc13)/C(=C/c1ccc(O)cc1)CC2,?,2%,-7%,0%,?,19µM*
Clc1ccc(OCc2nn3c(C4CCCCC4)nnc3s2)cc1,2%,-7%,?,-3%,-8%,21µM*
COCCN=C1Sc2nc3c(C)cccc3cc2CN1Cc1ccco1,5%,5%,89µM*,?,21%,?
Cc1ccccc1NC(=O)CSC(N)=O,19%,-18%,25µM*,-4%,-8%,?
Cc1nc2ccc(S(=O)(=O)Nc3cccc(-c4nc5cccnc5s4)c3)cc2s1,5%,16µM*,-5%,8%,-12%,-14%
CC(C)(C)C(=O)OCOP(=O)(OCOC(=O)C(C)(C)C)C(C)(Oc1ccc(O)cc1)P(=O)(OCOC(=O)C(C)(C)C)OCOC(=O)C(C)(C)C,/,/,-3%,/,-4%,/
Cc1cccc(N2CCN(C(=O)c3ccc4nc[nH]c4c3)CC2)c1C,-12%,-4%,-10%,7%,0%,-4%
CC1Cc2ccccc2N1c1ncnc2c1nnn2Cc1ccccc1 (stereo unspecified),-5%,3%,-9%,-4%,22µM*,-6%
COc1cccc(N2C(=NC(=O)C3CCCO3)SC3CS(=O)(=O)CC32)c1 (stereo unspecified),-5%,-4%,11%,/,-1%,-6%
